Reference: the supplement of paper PMC11732987, “Enantioselective OTUD7B fragment discovery through chemoproteomics screening and high-throughput optimisation” (Communications Chemistry, 2025)

Key:
Assay in all cases: log2 ratio of Biotin-Ahx-Ub-VS probe labelling (fragment/DMSO); higher = less target engagement (more negative = stronger competition), active = hit call of the paper (q ≤ 0.05, log2 ratio ≤ -1)
Conditions in all cases: compound concentration: 200 uM; treatment time: 3 h
ALG13 = target: T1, ALG13 (UniProt Q9NP73)
T1 sequence (whole entry): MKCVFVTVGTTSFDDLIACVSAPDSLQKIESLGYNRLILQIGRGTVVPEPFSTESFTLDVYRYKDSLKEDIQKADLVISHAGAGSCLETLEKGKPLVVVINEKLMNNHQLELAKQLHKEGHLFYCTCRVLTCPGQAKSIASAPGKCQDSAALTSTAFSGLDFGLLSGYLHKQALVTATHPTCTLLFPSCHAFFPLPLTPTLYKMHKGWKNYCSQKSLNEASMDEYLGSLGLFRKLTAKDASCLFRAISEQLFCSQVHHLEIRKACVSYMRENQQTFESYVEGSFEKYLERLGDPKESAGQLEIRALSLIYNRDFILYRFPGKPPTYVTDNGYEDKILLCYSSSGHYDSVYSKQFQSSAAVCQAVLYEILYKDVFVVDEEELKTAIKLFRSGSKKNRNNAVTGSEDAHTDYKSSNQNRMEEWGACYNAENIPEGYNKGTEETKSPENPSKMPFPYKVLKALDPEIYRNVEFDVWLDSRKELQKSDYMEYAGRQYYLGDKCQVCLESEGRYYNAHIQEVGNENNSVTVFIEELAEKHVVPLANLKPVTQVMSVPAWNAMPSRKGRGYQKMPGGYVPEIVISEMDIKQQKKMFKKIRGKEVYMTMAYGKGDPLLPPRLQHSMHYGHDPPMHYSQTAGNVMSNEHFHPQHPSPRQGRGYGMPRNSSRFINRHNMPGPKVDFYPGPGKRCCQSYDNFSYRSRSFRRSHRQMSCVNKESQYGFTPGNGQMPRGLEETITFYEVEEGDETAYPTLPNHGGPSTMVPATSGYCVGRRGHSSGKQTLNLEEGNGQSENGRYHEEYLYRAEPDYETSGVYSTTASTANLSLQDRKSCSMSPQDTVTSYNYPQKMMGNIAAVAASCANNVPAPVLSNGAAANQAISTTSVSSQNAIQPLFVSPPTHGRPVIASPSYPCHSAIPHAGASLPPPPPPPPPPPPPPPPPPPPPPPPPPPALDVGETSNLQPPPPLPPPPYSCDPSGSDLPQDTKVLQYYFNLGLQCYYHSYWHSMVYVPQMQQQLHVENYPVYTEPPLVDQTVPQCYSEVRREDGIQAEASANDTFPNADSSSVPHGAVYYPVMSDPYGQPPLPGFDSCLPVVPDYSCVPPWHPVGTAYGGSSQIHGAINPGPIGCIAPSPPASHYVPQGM
In short: (§1)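 The table lists average log2 ratios of fragment over vehicle, from an unpaired t-test on global-median-normalised Spectronaut label-free quantities. Proteins with ≥2 unique peptides were used. Samples were HEK293T lysate (495 µg) treated in triplicate with fragment at 200 µM or vehicle for 3 h, then with Biotin-Ahx-Ub-VS (0.5 µM final) for 1 h, with labelled DUBs NeutrAvidin-enriched and run by diaPASEF LC-MS/MS.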

ATXN3 = ATXN3 (UniProt P54252)
In short: as §1

BAP1 = target: T2, BAP1 (UniProt Q92560)
T2 sequence (whole entry): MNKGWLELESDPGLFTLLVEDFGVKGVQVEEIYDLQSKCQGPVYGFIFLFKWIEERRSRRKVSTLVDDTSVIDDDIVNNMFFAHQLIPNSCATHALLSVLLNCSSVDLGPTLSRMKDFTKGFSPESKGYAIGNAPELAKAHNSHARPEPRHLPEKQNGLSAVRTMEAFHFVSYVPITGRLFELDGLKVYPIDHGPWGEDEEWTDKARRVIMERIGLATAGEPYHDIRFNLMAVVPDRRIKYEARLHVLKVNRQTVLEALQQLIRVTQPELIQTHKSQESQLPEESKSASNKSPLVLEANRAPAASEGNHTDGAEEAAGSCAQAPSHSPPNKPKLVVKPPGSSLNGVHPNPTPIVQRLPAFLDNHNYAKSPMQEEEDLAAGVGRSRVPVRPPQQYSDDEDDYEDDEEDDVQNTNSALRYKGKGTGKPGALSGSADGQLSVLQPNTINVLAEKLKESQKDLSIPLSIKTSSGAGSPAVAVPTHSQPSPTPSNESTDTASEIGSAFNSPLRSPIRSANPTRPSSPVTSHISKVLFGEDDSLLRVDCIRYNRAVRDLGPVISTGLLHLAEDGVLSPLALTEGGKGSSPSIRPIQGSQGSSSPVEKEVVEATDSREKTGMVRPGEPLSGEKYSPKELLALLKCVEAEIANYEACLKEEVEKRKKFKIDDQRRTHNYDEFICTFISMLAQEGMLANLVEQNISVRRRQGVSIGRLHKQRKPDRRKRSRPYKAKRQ
In short: as §1

EIF3F = EIF3F (UniProt O00303)
In short: as §1

EIF3H = EIF3H (UniProt O15372)
In short: as §1

FAM105A = target: T3, FAM105A (UniProt Q9NUU6)
T3 sequence (whole entry): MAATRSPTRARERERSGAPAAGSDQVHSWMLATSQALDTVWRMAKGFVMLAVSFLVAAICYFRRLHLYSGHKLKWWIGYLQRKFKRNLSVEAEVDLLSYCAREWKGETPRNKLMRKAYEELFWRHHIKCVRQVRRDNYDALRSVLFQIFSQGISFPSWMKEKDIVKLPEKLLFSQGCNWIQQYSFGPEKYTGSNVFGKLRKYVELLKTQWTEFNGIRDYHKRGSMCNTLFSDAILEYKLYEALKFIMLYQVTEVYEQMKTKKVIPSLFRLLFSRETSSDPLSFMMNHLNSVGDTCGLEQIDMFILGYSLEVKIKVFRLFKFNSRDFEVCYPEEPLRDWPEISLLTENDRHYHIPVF
In short: as §1

OTUB1 = OTUB1 (UniProt Q96FW1)
In short: as §1

OTUD4 = target: T4, OTUD4 (UniProt Q01804)
T4 sequence (whole entry): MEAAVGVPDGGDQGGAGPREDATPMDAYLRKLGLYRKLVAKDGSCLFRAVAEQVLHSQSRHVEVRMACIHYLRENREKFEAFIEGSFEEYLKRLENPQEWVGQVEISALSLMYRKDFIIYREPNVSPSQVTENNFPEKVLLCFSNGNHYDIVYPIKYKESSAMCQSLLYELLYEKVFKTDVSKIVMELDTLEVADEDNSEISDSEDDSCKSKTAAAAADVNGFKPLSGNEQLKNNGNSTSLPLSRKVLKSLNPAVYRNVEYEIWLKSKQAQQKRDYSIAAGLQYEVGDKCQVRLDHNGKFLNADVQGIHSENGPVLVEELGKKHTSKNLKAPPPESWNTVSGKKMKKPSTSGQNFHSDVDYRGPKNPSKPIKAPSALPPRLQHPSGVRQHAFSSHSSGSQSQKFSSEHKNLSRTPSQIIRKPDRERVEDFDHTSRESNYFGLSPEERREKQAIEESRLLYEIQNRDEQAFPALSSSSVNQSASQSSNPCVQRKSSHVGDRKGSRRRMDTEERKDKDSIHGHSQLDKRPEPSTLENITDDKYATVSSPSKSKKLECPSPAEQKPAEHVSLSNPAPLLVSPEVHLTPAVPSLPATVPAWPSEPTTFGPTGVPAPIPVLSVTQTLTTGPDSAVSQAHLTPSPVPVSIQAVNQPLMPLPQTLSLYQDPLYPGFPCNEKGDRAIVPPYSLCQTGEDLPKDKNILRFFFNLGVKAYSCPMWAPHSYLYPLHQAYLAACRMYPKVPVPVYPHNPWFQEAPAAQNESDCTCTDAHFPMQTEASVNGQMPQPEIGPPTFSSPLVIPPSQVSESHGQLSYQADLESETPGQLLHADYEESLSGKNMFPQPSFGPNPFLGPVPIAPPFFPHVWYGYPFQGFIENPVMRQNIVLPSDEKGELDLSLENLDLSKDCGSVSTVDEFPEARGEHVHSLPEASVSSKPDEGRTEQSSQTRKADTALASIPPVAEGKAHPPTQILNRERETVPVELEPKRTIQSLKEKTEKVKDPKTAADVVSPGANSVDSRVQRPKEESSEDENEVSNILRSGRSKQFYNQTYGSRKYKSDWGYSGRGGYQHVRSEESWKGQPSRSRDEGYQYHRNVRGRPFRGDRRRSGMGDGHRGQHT
In short: as §1

OTUD5 = target: T5, OTUD5 (UniProt Q96G74)
T5 sequence (whole entry): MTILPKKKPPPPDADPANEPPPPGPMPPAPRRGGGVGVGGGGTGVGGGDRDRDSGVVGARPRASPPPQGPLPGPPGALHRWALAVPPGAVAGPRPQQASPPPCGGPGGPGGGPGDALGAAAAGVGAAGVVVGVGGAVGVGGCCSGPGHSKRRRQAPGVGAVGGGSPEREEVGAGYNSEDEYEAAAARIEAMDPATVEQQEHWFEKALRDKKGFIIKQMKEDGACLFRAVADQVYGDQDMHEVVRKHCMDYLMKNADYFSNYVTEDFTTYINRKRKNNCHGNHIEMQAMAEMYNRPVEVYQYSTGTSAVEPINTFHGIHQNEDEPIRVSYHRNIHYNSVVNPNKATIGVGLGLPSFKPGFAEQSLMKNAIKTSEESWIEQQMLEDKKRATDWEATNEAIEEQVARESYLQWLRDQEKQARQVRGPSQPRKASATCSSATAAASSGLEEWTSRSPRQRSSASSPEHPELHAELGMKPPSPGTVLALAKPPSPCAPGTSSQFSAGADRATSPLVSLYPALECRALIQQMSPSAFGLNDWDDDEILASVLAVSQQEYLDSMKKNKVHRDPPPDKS
In short: as §1

Measured: log2 ratio of Biotin-Ahx-Ub-VS probe labelling

Chain of EIF3H (O15372 whole entry): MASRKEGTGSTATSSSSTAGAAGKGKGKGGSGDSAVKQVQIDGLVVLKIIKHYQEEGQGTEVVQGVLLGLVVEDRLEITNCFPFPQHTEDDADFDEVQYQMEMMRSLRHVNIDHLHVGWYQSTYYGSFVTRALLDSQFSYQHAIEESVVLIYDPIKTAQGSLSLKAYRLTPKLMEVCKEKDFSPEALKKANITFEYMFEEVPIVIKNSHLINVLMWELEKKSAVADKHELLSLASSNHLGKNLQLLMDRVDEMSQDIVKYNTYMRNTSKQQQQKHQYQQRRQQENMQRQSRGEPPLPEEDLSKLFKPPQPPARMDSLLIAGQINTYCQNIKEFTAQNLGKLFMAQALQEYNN
Chain of EIF3F (O00303 whole entry): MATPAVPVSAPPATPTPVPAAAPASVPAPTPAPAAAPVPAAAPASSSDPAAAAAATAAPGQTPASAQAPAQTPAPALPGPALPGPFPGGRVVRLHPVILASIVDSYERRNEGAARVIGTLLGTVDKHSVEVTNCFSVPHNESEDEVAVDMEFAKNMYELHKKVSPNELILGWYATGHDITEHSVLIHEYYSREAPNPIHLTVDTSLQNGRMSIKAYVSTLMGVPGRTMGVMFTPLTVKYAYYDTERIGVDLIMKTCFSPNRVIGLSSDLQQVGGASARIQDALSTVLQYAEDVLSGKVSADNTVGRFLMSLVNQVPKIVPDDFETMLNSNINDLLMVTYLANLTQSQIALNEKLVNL
Chain of OTUB1 (Q96FW1 whole entry): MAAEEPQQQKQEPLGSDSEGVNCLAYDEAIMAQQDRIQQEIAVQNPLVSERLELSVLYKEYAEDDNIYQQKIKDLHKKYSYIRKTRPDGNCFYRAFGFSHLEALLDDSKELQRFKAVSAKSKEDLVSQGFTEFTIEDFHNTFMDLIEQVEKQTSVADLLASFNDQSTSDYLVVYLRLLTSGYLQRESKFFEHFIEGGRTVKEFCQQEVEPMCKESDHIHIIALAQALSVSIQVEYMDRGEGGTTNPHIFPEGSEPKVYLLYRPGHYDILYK
Chain of ATXN3 (P54252 whole entry): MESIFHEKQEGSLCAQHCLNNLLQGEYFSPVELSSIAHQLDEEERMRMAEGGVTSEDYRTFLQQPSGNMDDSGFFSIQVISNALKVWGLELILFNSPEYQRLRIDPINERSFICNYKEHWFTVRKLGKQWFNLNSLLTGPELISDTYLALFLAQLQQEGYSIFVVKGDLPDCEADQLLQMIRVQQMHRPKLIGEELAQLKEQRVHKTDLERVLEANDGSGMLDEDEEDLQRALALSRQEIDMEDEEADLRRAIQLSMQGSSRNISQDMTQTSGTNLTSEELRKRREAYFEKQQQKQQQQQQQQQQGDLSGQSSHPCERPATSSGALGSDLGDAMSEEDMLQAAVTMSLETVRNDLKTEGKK

N#Cc1ccccc1N1CCN(C(=O)CCl)CC1
active: ATXN3 -1.16 | BAP1 -1.32
inactive: ALG13 -0.383 | EIF3F -0.123 | EIF3H -0.0881 | FAM105A 0.162 | OTUB1 -0.449 | OTUD4 -0.714 | OTUD5 -0.872
